# Sampled rows, rich in hits. Any-hit rate of the full collection: about 2.3%.
# mut p53 react = mutant p53 pathway re-activators, primary screen, cell-based, SW480, luciferase, single point, HTS | 28,000 tested, 1.5% active | SW480 PUMA-promoter luciferase, p53 mutant reactivation | AID 624151, 2012 | activation, % at 9.98 µM; in the data active means activation above about 52%; inconclusive means no clear call, values can overlap the other calls
# ID4 SMM = binders of human ID4 protein, primary screen, biochemical, small molecule microarray, single point; Flag-ID4 binding, fluorescence F/B; DNA-binding protein inhibitor ID-4 (Homo sapiens), P47928; calls only; AID 624137, 2012; 31,000 tested, 1.2% active; call rule not given here;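 further: a binder raises fluorescence above local background on the spot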
# Target sequence (P47928 whole entry, looked up): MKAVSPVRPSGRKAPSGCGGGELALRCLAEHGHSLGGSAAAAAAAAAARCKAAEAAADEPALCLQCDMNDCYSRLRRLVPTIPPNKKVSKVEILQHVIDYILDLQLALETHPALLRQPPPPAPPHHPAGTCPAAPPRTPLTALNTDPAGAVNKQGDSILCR
# An asterisk follows results filed as active; i = inactive; ? = inconclusive; · = not tested or not shown; + = active, no number.
SMILES,mut p53 react,ID4 SMM
Cc1ccc(S(=O)(=O)N(C)CC(=O)Nc2cc(Cl)ccc2Oc2ccccc2)cc1,26,i
C[C@@H]1CN([C@H](C)CO)C(=O)c2cc(NC(=O)Cc3cn(C)c4ccccc34)ccc2O[C@H]1CN(C)C(=O)Nc1ccccc1,-12,i
O=C(O)C(O)Cc1c[nH]c2ccccc12 (centres undefined),1,i
COc1ccc(C(=O)Nc2sc3c(c2C(N)=O)CCCC3)cc1OC,76*,i
O=C(CCN1C(=O)c2ccccc2C1=O)Nc1ccc(-c2nc3ccccc3o2)cc1,34,i
COC(=O)c1ccc(NC(=O)CSc2nnc(-c3cnccn3)n2C)cc1,-1,i
CC(=O)Nc1ccccc1NC(=O)Cc1ccccc1[N+](=O)[O-],-10,i
Cc1ccc(-c2nnc3c4ccccc4c(C)nn23)cc1S(=O)(=O)NCc1cccnc1,8,i
CCC(C)C(O)C(C)(O)/C=C/C1=CC2=C(Cl)C(=O)C(C)(O)C(OC(C)=O)C2CO1 (centres undefined),-13,·
CCOC(=O)c1c(NC(=O)CSc2ccccn2)sc(C)c1C,-3,i
CC1(C)CC(=O)C2=C(C1)N(Cc1cccnc1)C(=O)C2(NC(=O)c1ccc(Cl)cc1Cl)C(F)(F)F (centres undefined),-9,i
CCN(CC)CCCCC1CCN(CC(=O)N2c3ccccc3C(=O)Nc3cccnc32)CC1,3,+
C[C@@H]1CN([C@H](C)CO)C(=O)Cc2cc(NC(=O)Cc3ccccc3)ccc2O[C@@H]1CN(C)C(=O)Nc1ccccc1,-1,i
O=C(NCc1nc2ccccc2[nH]1)C1=C[C@@H](C2CC2)C[C@@H](OCc2ccc(CO)cc2)O1,·,i
O=C(Cn1c2ccccc2n2nc(-c3cccs3)nc12)c1ccc(Cl)cc1,-37,i
CC(Oc1ccc(Cl)cc1Cl)/C(N)=N/O (centres undefined),12,i
COCCSc1nnc(NC(=O)c2sc3ccccc3c2Cl)s1,67*,i
CN(C)c1nc(N)nc(CSc2nnnn2C)n1,4,i
Cc1ccc(-c2noc(CCC(=O)NC(C)(C)C)n2)cc1,61*,i
Cc1ccc(NC(=O)COc2ccc(Br)cc2Cl)c([N+](=O)[O-])c1,82*,i
COC(=O)c1c(NC(=S)Nc2ccc(CC(=O)O)cc2)sc(C)c1C,0,+
Cn1c(=O)[nH]c(=O)c2c1ncn2CCNCc1ccco1,0,+
CN1CCN(C2=Cc3ccccc3Oc3ccc(Cl)cc32)CC1,·,i
Cn1c(SCc2nc(-c3cccs3)no2)nnc1-c1ccccc1,-10,i
Cc1cccc(NC(=O)CSc2nc(-c3ccccc3)c(-c3ccccc3)[nH]2)c1C,-9,i
SMILES,mut p53 react,ID4 SMM
COCCOC(=O)N1C(=O)[C@@]2(c3cc(C#CCNC(N)=O)ccc31)[C@H](C(=O)N1CCc3cc(OC)c(OC)cc3C1)[C@H]1C(=O)O[C@H](c3ccccc3)[C@H](c3ccccc3)N1[C@@H]2c1ccccc1OCCO,·,i
C[C@H](CO)N1C[C@H](C)[C@@H](CN(C)S(=O)(=O)c2cccs2)OCCCC[C@H](C)Oc2ccc(NS(C)(=O)=O)cc2C1=O,7,+
Cc1nc2cc(NC(=O)NCc3ccco3)ccc2o1,58*,i
CC(=O)N(C)c1ccc(NC(=O)COc2ccc([N+](=O)[O-])cc2)cc1,4,i
COC(=O)c1ccccc1NC(=O)CCSc1ccc(C)cc1,36,i
C[C@H](CO)N1C[C@H](C)[C@H](CN(C)C(=O)Nc2ccccc2)OCCCC[C@H](C)Oc2ccc(NC(=O)Nc3ccccc3)cc2C1=O,4,i
CC(=O)NNC(=O)N1Cc2ccccc2Oc2ccc(Cl)cc21,2,+
CCc1ccc(NC(=O)CN(C)S(=O)(=O)c2ccc3ccccc3c2)cc1,9,i
COC(=O)c1c(NC(=S)NCc2ccccn2)sc2c1CCC2,68*,i
Cc1noc(C)c1NC(=O)N(C)C[C@@H]1OCCCC[C@@H](C)Oc2ccc(NS(=O)(=O)c3cccs3)cc2C(=O)N([C@@H](C)CO)C[C@H]1C,8,i
CC(O)c1cc(-c2ccc(Cl)cc2Cl)no1 (centres undefined),113*,i
CSc1ncc(Cl)c(C(=O)Nc2nnc(SC/C=C/c3ccccc3)s2)n1,-1,i
COc1ccc(NC(=O)c2ccc(OCC(=O)Nc3cccc(C)c3C)cc2)cc1Cl,-2,i

# Screening results as filed in PubChem.
